Measured values reported in publication PMC9911399, “Two distinct binding modes provide the RNA-binding protein RbFox with extraordinary sequence specificity”.
Positions count from the first letter of the chain named. In all, about 16,000 sequences were measured (“ka relative to ugcaugu”: median about 0.0091, highest 2% from about 0.032 on). The sample holds the highest values, similar sequences and a random draw of the others, so the mix is not that of the screen.

T1: RBFOX1 RRM (Homo sapiens, UniProt Q9NWB1 109-208)
T1 sequence: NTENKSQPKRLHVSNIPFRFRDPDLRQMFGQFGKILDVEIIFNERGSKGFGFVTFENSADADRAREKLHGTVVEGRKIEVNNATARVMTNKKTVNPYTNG

B1: CCAUGCU (DNA:RNA)
RNA: GGGAGACCGGAAUUCAGAUUGUCCCCAUGCUUUAAAUCCCGUCGUAGCCACCA
DNA 1: CAATCTGAATTCCGGTCTCCC
DNA 2: TGGTGGCTACGACGGGATT
B2: AUGCACC (DNA:RNA)
RNA: B1 RNA with C25A, C26U, A27G, U28C, G29A, U31C
DNA 1: CAATCTGAATTCCGGTCTCCC
DNA 2: TGGTGGCTACGACGGGATT
B3: UAGCACG (DNA:RNA)
RNA: B1 RNA with C25U, C26A, A27G, U28C, G29A, U31G
DNA 1: CAATCTGAATTCCGGTCTCCC
DNA 2: TGGTGGCTACGACGGGATT
B4: UAGCACC (DNA:RNA)
RNA: B1 RNA with C25U, C26A, A27G, U28C, G29A, U31C
DNA 1: CAATCTGAATTCCGGTCTCCC
DNA 2: TGGTGGCTACGACGGGATT
B5: AUGCAUC (DNA:RNA)
RNA: GGGAGACCGGAAUUCAGAUUGUCCAUGCAUCUUAAAUCCCGUCGUAGCCACCA
DNA 1: CAATCTGAATTCCGGTCTCCC
DNA 2: TGGTGGCTACGACGGGATT
B6: AUGCAUG (DNA:RNA)
RNA: B5 RNA with C31G
DNA 1: CAATCTGAATTCCGGTCTCCC
DNA 2: TGGTGGCTACGACGGGATT
B7: UUGCACG (DNA:RNA)
RNA: B5 RNA with A25U, U30C, C31G
DNA 1: CAATCTGAATTCCGGTCTCCC
DNA 2: TGGTGGCTACGACGGGATT
B8: AUCCACG (DNA:RNA)
RNA: B5 RNA with G27C, U30C, C31G
DNA 1: CAATCTGAATTCCGGTCTCCC
DNA 2: TGGTGGCTACGACGGGATT
B9: AUGCACG (DNA:RNA)
RNA: B5 RNA with U30C, C31G
DNA 1: CAATCTGAATTCCGGTCTCCC
DNA 2: TGGTGGCTACGACGGGATT
B10: UACCACG (DNA:RNA)
RNA: B5 RNA with A25U, U26A, G27C, U30C, C31G
DNA 1: CAATCTGAATTCCGGTCTCCC
DNA 2: TGGTGGCTACGACGGGATT
B11: UUGCAGA (DNA:RNA)
RNA: B5 RNA with A25U, U30G, C31A
DNA 1: CAATCTGAATTCCGGTCTCCC
DNA 2: TGGTGGCTACGACGGGATT
B12: AUGCAUA (DNA:RNA)
RNA: B5 RNA with C31A
DNA 1: CAATCTGAATTCCGGTCTCCC
DNA 2: TGGTGGCTACGACGGGATT
B13: UUGCACC (DNA:RNA)
RNA: B5 RNA with A25U, U30C
DNA 1: CAATCTGAATTCCGGTCTCCC
DNA 2: TGGTGGCTACGACGGGATT
B14: GUCCCAA (DNA:RNA)
RNA: B5 RNA with A25G, G27C, A29C, U30A, C31A
DNA 1: CAATCTGAATTCCGGTCTCCC
DNA 2: TGGTGGCTACGACGGGATT
B15: CAUUACG (DNA:RNA)
RNA: B1 RNA with C26A, A27U, G29A, U31G
DNA 1: CAATCTGAATTCCGGTCTCCC
DNA 2: TGGTGGCTACGACGGGATT
B16: UCACUCG (DNA:RNA)
RNA: B1 RNA with C25U, U28C, G29U, U31G
DNA 1: CAATCTGAATTCCGGTCTCCC
DNA 2: TGGTGGCTACGACGGGATT
B17: ACGUGCG (DNA:RNA)
RNA: B1 RNA with C25A, A27G, U31G
DNA 1: CAATCTGAATTCCGGTCTCCC
DNA 2: TGGTGGCTACGACGGGATT
B18: GUGCACG (DNA:RNA)
RNA: B5 RNA with A25G, U30C, C31G
DNA 1: CAATCTGAATTCCGGTCTCCC
DNA 2: TGGTGGCTACGACGGGATT
B19: GUGCACC (DNA:RNA)
RNA: B5 RNA with A25G, U30C
DNA 1: CAATCTGAATTCCGGTCTCCC
DNA 2: TGGTGGCTACGACGGGATT
B20: AGGUCUC (DNA:RNA)
RNA: B5 RNA with U26G, C28U, A29C
DNA 1: CAATCTGAATTCCGGTCTCCC
DNA 2: TGGTGGCTACGACGGGATT

What follows are binders tested against T1, RBFOX1 RRM (assay: EMSA; HiTS-Eq, 1 nM pool, 10 min; buffer printed only for the single-RNA assays: 10 mM Tris pH 7.5, 150 mM NaCl, 3.4 mM EDTA, 0.001% NP-40, 30 C). Conditions: tags: His6 N-terminal (pET28a); label: 5' 32P.
Procedure, shortened: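 These values rest on relative association constants, computed from read-count changes of each RNA species versus the control reaction and normalised to the cognate motif. Reads came from free RNA recovered by 8% native PAGE after purified RbFox RRM (wild type or mutant) at increasing concentrations was equilibrated for 10 min in 50 µL with 1 nM of a 5′-radiolabelled pool with 7 randomized nucleotides and DNA-annealed flanks.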

| Binder | binding signal |
| --- | --- |
| B1 | 0.00802 KA relative to UGCAUGU |
| B2 | 0.0115 KA relative to UGCAUGU |
| B3 | 0.0464 KA relative to UGCAUGU |
| B4 | 0.0118 KA relative to UGCAUGU |
| B5 | 0.015 KA relative to UGCAUGU |
| B6 | 0.911 KA relative to UGCAUGU |
| B7 | 0.692 KA relative to UGCAUGU |
| B8 | 0.0022 KA relative to UGCAUGU |
| B9 | 0.361 KA relative to UGCAUGU |
| B10 | 0.00532 KA relative to UGCAUGU |
| B11 | 0.018 KA relative to UGCAUGU |
| B12 | 0.00891 KA relative to UGCAUGU |
| B13 | 0.0149 KA relative to UGCAUGU |
| B14 | 0.00597 KA relative to UGCAUGU |
| B15 | 0.00857 KA relative to UGCAUGU |
| B16 | 0.00518 KA relative to UGCAUGU |
| B17 | 0.0166 KA relative to UGCAUGU |
| B18 | 0.62 KA relative to UGCAUGU |
| B19 | 0.0178 KA relative to UGCAUGU |
| B20 | 0.0131 KA relative to UGCAUGU |
